# Reference: the supplement of paper PMC9023506
# Counter-ions that a name gives are not always drawn.
# Test system: Danio rerio larvae (5 dpf)
# Assay: optomotor response to blue moving lines, difference vs DMSO (percentage points (treated minus DMSO)); higher = more of the behaviour than the DMSO vehicle control
# Settings: 10 µM; exposure time: 3 h pre-incubation + 3 h imaging
# Description: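 5-dpf wild-type zebrafish larvae were imaged in 96-well plates. They were treated with 190 Tocris FDA-approved drugs at 10 µM (1 µl/ml DMSO) for 3 h before and 3 h during imaging at 28.5 °C, 48 larvae per drug. Automated image analysis gave % time moving and optomotor responses. Values are drug group mean minus DMSO vehicle mean (n=844), in percentage points, for 10 behaviours.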
row,SMILES,optomotor response to blue moving lines
1,COc1ccc(Cl)cc1C(=O)NCCc1ccc(S(=O)(=O)NC(=O)NC2CCCCC2)cc1 [Glibenclamide],1.29
2,N#C[C@@H]1C[C@@H]2C[C@@H]2N1C(=O)[C@@H](N)C12CC3CC(CC(O)(C3)C1)C2 [Saxagliptin hydrochloride],-7.01
3,COc1ccccc1OCCNCC(O)COc1cccc2[nH]c3ccccc3c12 (stereo not given) [Carvedilol],-0.112
4,NS(=O)(=O)c1cc2c(cc1Cl)NC(C1CC3C=CC1C3)NS2(=O)=O (stereo not given) [Cyclothiazide],-7.83
5,CCOC(=O)c1ncn2c1CN(C)C(=O)c1cc(F)ccc1-2 [Flumazenil],11.4
6,Clc1ccc(COC(Cn2ccnc2)c2ccc(Cl)cc2Cl)c(Cl)c1 (stereo not given) [Miconazole nitrate],-7.42
7,CC(C)C(=O)Nc1ccc([N+](=O)[O-])c(C(F)(F)F)c1 [Flutamide],-17.2
8,OC(c1cc(C(F)(F)F)nc2c(C(F)(F)F)cccc12)C1CCCCN1 (stereo not given) [Mefloquine hydrochloride],10.8
9,COc1cc(Nc2c(C#N)cnc3cc(OCCCN4CCN(C)CC4)c(OC)cc23)c(Cl)cc1Cl [Bosutinib],-9.89
10,CCc1nc(N)nc(N)c1-c1ccc(Cl)cc1 [Pyrimethamine],15.9
11,COc1cccc2c1C(=O)c1c(O)c3c(c(O)c1C2=O)C[C@@](O)(C(=O)CO)C[C@@H]3O[C@H]1C[C@H](N)[C@H](O)[C@H](C)O1 [Doxorubicin hydrochloride],3.86
12,CCC(C)(C)C(=O)O[C@H]1C[C@@H](C)C=C2C=C[C@H](C)[C@H](CC[C@@H]3C[C@@H](O)CC(=O)O3)[C@H]21 [Simvastatin],-4.79
13,OC(CNCC(O)C1CCc2cc(F)ccc2O1)C1CCc2cc(F)ccc2O1 (stereo not given) [Nebivolol hydrochloride],-16.6
14,CCc1ccc(CCOc2ccc(CC3SC(=O)NC3=O)cc2)nc1 (stereo not given) [Pioglitazone hydrochloride],-1.78
15,Cc1c(-c2ccc(O)cc2)n(Cc2ccc(OCCN3CCCCCC3)cc2)c2ccc(O)cc12 [Bazedoxifene acetate],1.43
16,OCc1cc(C(O)CNCCCCCCOCCCCc2ccccc2)ccc1O (stereo not given) [Salmeterol xinafoate],-3.67
17,CC(C)OC(=O)C(C)(C)Oc1ccc(C(=O)c2ccc(Cl)cc2)cc1 [Fenofibrate],12.7
18,COC(c1ccccc1)(c1ccccc1)[C@H](Oc1nc(C)cc(C)n1)C(=O)O [Ambrisentan],-7.26
19,O=c1[nH]c(=O)n([C@H]2C[C@H](O)[C@@H](CO)O2)cc1C(F)(F)F [Trifluorothymidine],6.73
20,C[C@@H](O[C@H]1OCCN(Cc2n[nH]c(=O)[nH]2)[C@H]1c1ccc(F)cc1)c1cc(C(F)(F)F)cc(C(F)(F)F)c1 [Aprepitant],4.96

row,SMILES,optomotor response to blue moving lines
1,C#C[C@]1(O)CC[C@H]2[C@@H]3CCC4=CC(=O)CC[C@@H]4[C@H]3CC[C@@]21CC [Levonorgestrel],19.5
2,CC(C)COCC(CN(Cc1ccccc1)c1ccccc1)N1CCCC1 (stereo not given) [Bepridil hydrochloride],7.44
3,NC(=O)OCC(COC(N)=O)c1ccccc1 [Felbamate],-1.4
4,CCOC(=O)C1=C(COCCN)NC(C)=C(C(=O)OC)C1c1ccccc1Cl (stereo not given) [Amlodipine besylate],6.74
5,CCOc1nc2cccc(C(=O)O)c2n1Cc1ccc(-c2ccccc2-c2noc(=O)[nH]2)cc1 [Azilsartan],7.48
6,C[C@]12CCC(=O)C=C1CC[C@@H]1[C@@H]2[C@@H](O)C[C@@]2(C)[C@H]1CC[C@]2(O)C(=O)CO [Hydrocortisone],8.43
7,CC(C)c1ccc2oc3nc(N)c(C(=O)O)cc3c(=O)c2c1 [Amlexanox],5.97
8,Nc1cccc2c1CN(C1CCC(=O)NC1=O)C2=O (stereo not given) [Lenalidomide],3.02
9,CCCCCOC(=O)Nc1nc(=O)n([C@@H]2O[C@H](C)[C@@H](O)[C@H]2O)cc1F [Capecitabine],16.5
10,COc1c(C)c2c(c(O)c1C/C=C(\C)CCC(=O)O)C(=O)OC2 [Mycophenolic acid],7
11,CN1CC2c3ccccc3Oc3ccc(Cl)cc3C2C1 (stereo not given) [Asenapine maleate],-10
12,Cc1ccc(NC(=O)c2ccc(CN3CCN(C)CC3)cc2)cc1Nc1nccc(-c2cccnc2)n1 [Imatinib mesylate],-0.219
13,Cc1ccsc1C(=CCCN1CCC[C@@H](C(=O)O)C1)c1sccc1C [Tiagabine hydrochloride],24.1
14,Nc1nc2[nH]cc(CCc3ccc(C(=O)N[C@@H](CCC(=O)O)C(=O)O)cc3)c2c(=O)[nH]1 [Pemetrexed],1.87
15,CNS(=O)(=O)Cc1ccc2[nH]cc(CCN(C)C)c2c1 [Sumatriptan succinate],-3.13
16,CN/C(=N\CCSCc1nc[nH]c1C)NC#N [Cimetidine],4.9
17,CC(C)CN(C[C@@H](O)[C@H](Cc1ccccc1)NC(=O)O[C@H]1CO[C@H]2OCC[C@H]21)S(=O)(=O)c1ccc(N)cc1 [Darunavir],8.12
18,CN(C)CCC[C@@]1(c2ccc(F)cc2)OCc2cc(C#N)ccc21 [Escitalopram oxalate],1.97
19,CN(C)CCc1c[nH]c2ccc(C[C@H]3COC(=O)N3)cc12 [Zolmitriptan],9.9
20,COCCc1ccc(OCC(O)CNC(C)C)cc1 (stereo not given) [Metoprolol tartrate],10.9
